Laboratory results from PubChem BioAssay AID651658 (Broad Institute, 2012).
“And” between values parts separate entries of the source, which are not always exact repeats. Equal values may be shown once. The whole screen tested about 340,000 compounds, of which about 5,100 (1.5%) were called active.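 The calls were made as follows: active = mean Tm shift, scaled 0 neutral to 100 positive control, at about 1.3% or above, every replicate too (limit read from the data); inconclusive = no clear call, values can overlap the other calls; inactive = the rest.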 Many of the other results were omitted from the sample, so actives are more common in it than they were.

These molecules were tested against Fibroblast growth factor 22 (Homo sapiens) (UniProt Q9HCT0) (assay: FGF22 ligand-induced thermal stabilization – biophysical, thermal shift, single point, FGF22 synaptogenesis inhibitor project, primary screen (AID 651658)). Conditions: recombinant FGF22 thermal shift, SYPRO orange fluorescence; at 9.99 µM; active compounds read high; percent of sucrose octasulfate shift, DMSO zero.
Sequence of Fibroblast growth factor 22 (Homo sapiens) (Q9HCT0 whole entry, looked up): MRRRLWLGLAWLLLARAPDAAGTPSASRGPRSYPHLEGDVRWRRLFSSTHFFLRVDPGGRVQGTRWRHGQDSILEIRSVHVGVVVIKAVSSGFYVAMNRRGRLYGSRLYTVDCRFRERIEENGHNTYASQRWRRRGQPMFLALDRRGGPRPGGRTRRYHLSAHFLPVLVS

| Compound | activity (Tm shift, normalised) |
| --- | --- |
| CSc1ccc(/C=N/N2CCN(Cc3ccccc3Cl)CC2)cc1 | 43.3% (active) |
| Cc1ccc(S(=O)(=O)N(C)C[C@@H]2Oc3ccc(NS(=O)(=O)c4cccs4)cc3C(=O)N([C@@H](C)CO)C[C@H]2C)cc1 | -0.456% (inactive) |
| Cc1cccc(CN2CCN(C3CN(Cc4ccccc4)S(=O)(=O)C3)CC2)c1 (stereo not drawn) | -0.158% (inactive) |
| Cc1cccc(C)c1NC(=S)N1CCCCCC1 | -0.275% (inactive) |
| O=C(NC[C@@H]1[C@@H](c2ccccc2)[C@H](CO)N1C(=O)Cc1cccnc1)C1CC1 | -1.07% (inactive) |
| Cn1cc(CCC(=O)NC2CC2)c2ccccc21 | -0.251% (inactive) |
| COc1ccccc1S(=O)(=O)N(C)C[C@H]1Oc2cc(C#CCC3CCCC3)ccc2S(=O)(=O)N([C@@H](C)CO)C[C@H]1C | 0.195% (inactive) |
| Cc1ccc(S(=O)(=O)N(C)C)cc1NC(=O)c1ccccc1Br | -0.075% (inactive) |
| CCn1ccnc1CN(C)C(=O)c1ccc2nc(Cc3ccc(OC)cc3)oc2c1 | 1.62% (active) |
| COc1ccc(NC(=O)CSc2nnc(Cc3ccccc3)c(=O)n2N)cc1 | -0.143% (inactive) |
| C[C@@H]1CCCCO[C@H](CN(C)S(=O)(=O)c2ccccc2)[C@@H](C)CN([C@@H](C)CO)C(=O)c2cc(NS(=O)(=O)c3ccccc3)ccc2O1 | -0.644% (inactive) |
| COC(=O)Cc1c(-c2[nH]c3ccccc3c2CC(=O)OC)[nH]c2ccccc12 | -0.112% (inactive) |
| C[C@H](CO)N1C[C@H](C)[C@@H](CN(C)C)Oc2ccc(N(C)C)cc2C1=O | 1.41% (active) |
| CC=Cc1ccc2n(c1=O)C[C@@H]1[C@@H](CO)[C@H](C(=O)N(C)C)[C@H]2N1CCc1ccccc1 (mixture of isomers) | -0.034% (inactive) |
| COc1cc(C(=O)OCc2cc(=O)n3ccsc3n2)ccc1OC(C)C | 0.144% (inactive) |
| CC(=O)Nc1ccc(-c2csc(NC(=O)Nc3ccccc3)n2)cc1 | 44.8% (active) |
| COCC(=O)Nc1ccc2c(c1)OC[C@H](C)N(Cc1ccccc1)C[C@H](C)[C@@H](OC)CN(C)C2=O | -0.276% (inactive) |
| Cc1ccccc1-c1ccc2c(c1)O[C@H](CN(C)Cc1ccc(C(=O)O)cc1)[C@@H](C)CN([C@H](C)CO)S2(=O)=O | -0.18% (inactive) |
| C[C@@H]1CN([C@@H](C)CO)C(=O)c2cc(NS(=O)(=O)c3cn(C)cn3)ccc2O[C@@H]1CN(C)C(=O)NC1CCCCC1 | -0.419% (inactive) |
| N#CCC(=O)NC(=O)NCC1CC1 | 45.2% (active) |
| O=C1c2ccccc2S(=O)(=O)c2cc(N3CCN(c4ccccn4)CC3)ccc21 | 0.041% (inactive) |
| Cc1ccc(S(=O)(=O)N2C[C@@H](O)COC[C@@H]3O[C@H](CC(=O)NCCCN(C)C)CC[C@H]32)cc1 | 0.016% (inactive) |
| CC(C)NC(=O)Nc1ccc2c(c1)C(=O)N([C@H](C)CO)C[C@@H](C)[C@@H](CN(C)Cc1ccncc1)O2 | 0.001% (inactive) |
| Nc1nonc1-n1nnc(C(=O)N/N=C/c2c[nH]c3ccccc23)c1-c1ccccc1 | 0.702% (inactive) |
| C[C@H](CO)N1C[C@H](C)[C@@H](CN(C)CC2CCCCC2)Oc2ccc(NC(=O)Cn3cnnn3)cc2CC1=O | -0.448% (inactive) |
| Cc1cnc(C(=O)OCC(=O)NCCCc2ccccc2)cn1 | 0.133% (inactive) |

| Compound | activity (Tm shift, normalised) |
| --- | --- |
| COc1cc2c(=O)n(C)c3ccccc3c2cc1OC | 0.02% (inactive) |
| CC[C@@]1(C(=O)OC)N[C@H](CN(C)C(C)=O)[C@@H]2C(=O)N(C)C(=O)[C@@H]21 | 43.4% (active) |
| C[C@H](CO)N1C[C@H](C)[C@H](CN(C)C)Oc2ncc(-c3ccncc3)cc2C1=O | -0.058% (inactive) |
| CO[C@H](CN(C)C(=O)c1cnccn1)[C@@H](C)CN([C@@H](C)CO)S(=O)(=O)c1ccccc1 | 0.08% (inactive) |
| COc1cccc(NC(=O)N2C[C@@H](O)COC[C@@H]3O[C@@H](CC(=O)NC4CCC4)CC[C@H]32)c1 | -0.083% (inactive) |
| CO[C@@H]1CN(C)C(=O)c2ccc(NC(=O)C3CCC3)cc2OC[C@H](C)NC[C@H]1C | -0.059% (inactive) |
| O=[N+]([O-])c1ccc(NCCCO)c(C(F)(F)F)c1 | 0.215% (inactive) |
| CC(=O)NC[C@@H]1[C@@H](c2ccccc2)[C@@H](CO)N1C(=O)Cc1cccnc1 | 1.29% (active) |
| C[C@H]1CN([C@@H](C)CO)C(=O)CCCn2nncc2CO[C@H]1CN(C)S(=O)(=O)c1ccccc1C#N | -0.016% (inactive) |
| O=C(NCC1CCCCC1)NCC1CCCCC1 | 0.197% (inactive) |
| CN(C(=O)CSc1nnc(-c2ccc(C(C)(C)C)cc2)n1C)C1CCS(=O)(=O)C1 (stereo not drawn) | 0.442% (inactive) |
| CCCC#Cc1cnc2c(c1)C(=O)N([C@H](C)CO)C[C@H](C)[C@H](CN(C)C(=O)Cc1ccncc1)O2 | 0.077% (inactive) |
| O=C(C[C@H]1C[C@@H]2c3cc(NC(=O)C4CCC4)ccc3O[C@@H]2[C@H](CO)O1)NCCN1CCCCC1 | 0.001% (inactive) |
| S=C(Nc1ccc(Br)cc1Cl)N1CCC2(CC1)OCCO2 | 43.8% (active) |
| COc1ccc(-c2ccc([C@@H]3[C@@H](CO)N4C(=O)CN(Cc5ccccc5)C[C@@H]34)cc2)cc1 | -0.039% (inactive) |
| Cc1noc(C)c1NC(=O)N(C)C[C@H]1OCCCC[C@H](C)Oc2ccc(NC(=O)Cc3ccccc3)cc2C(=O)N([C@H](C)CO)C[C@@H]1C | 1.07% (inactive) |
| CO[C@@H]1CN(C)C(=O)c2cc(NS(=O)(=O)CC(F)(F)F)ccc2OC[C@H](C)N(C)C[C@H]1C | -0.229% (inactive) |
| O=C(C[C@@H]1C[C@@H]2c3cc(NC(=O)c4ccc5c(c4)OCO5)ccc3O[C@@H]2[C@H](CO)O1)NCCc1ccccc1 | 0.032% (inactive) |
| O=C(C[C@H]1C[C@@H]2c3cc(NS(=O)(=O)c4ccc(F)cc4)ccc3O[C@@H]2[C@@H](CO)O1)NCc1cccc(F)c1 | -0.007% (inactive) |
| Cc1nn(-c2ccccc2)c(Cl)c1/C=C/C(=O)c1ccc(O)cc1 | -0.458% (inactive) |
| CCN(Cc1ccncc1)C(=O)CCc1ccccc1 | 0.094% (inactive) |
| O=S(=O)(c1ccccc1)c1nc(-c2ccccc2)oc1NCCCN1CCOCC1 | 0.296% (inactive) |
| CC(=O)N1c2ccc(S(=O)(=O)N3CCC(C(=O)NCc4ccc(F)cc4)CC3)cc2CC1C (stereo not drawn) | 1.48% (active) |
| N#C/C(=C/c1ccc(N2CCCCC2)o1)C(=O)NCCc1c[nH]c2ccccc12 | -0.174% (inactive) |
| O=C(C[C@H]1CC[C@H]2[C@@H](COC[C@H](O)CN2C(=O)c2ccccc2F)O1)NCc1ccccc1 | 0.053% (inactive) |
| COc1cccc(/C=N/Nc2cc(C)nc(-c3ccccc3O)n2)c1O | 43% (active) |

| Compound | activity (Tm shift, normalised) |
| --- | --- |
| Cc1cc(NS(=O)(=O)c2ccc(NC(=O)c3cccc(OC(F)F)c3)cc2)nc(C)n1 | 0.163% (inactive) |
| Cc1ccc(NC(=O)CN(C)CC(=O)Nc2cccc(F)c2)cc1[N+](=O)[O-] | 43.3% (active) |
| O=C(CSc1ccccc1)Nc1ccc(C(=O)Nc2cccc(O)c2)cc1 | 42.3% (inactive) |
| O=C(NCC1CC1)[C@@H]1[C@@H](CO)[C@@H]2Cn3c(ccc(-c4ccccc4)c3=O)[C@H]1N2C(=O)C1CC1 | 0.292% (inactive) |
| COc1cccc(S(=O)(=O)N[C@@H]2CC[C@@H](CCNC(=O)Cc3ccncc3)O[C@H]2CO)c1 | 0.19% (inactive) |
| C[C@H](CO)N1C[C@H](C)[C@H](CN(C)C(=O)Cc2ccccn2)Oc2ncc(-c3cncnc3)cc2C1=O | -0.28% (inactive) |
| Cc1ccc(S(=O)(=O)N2CCN(C(=O)COC(=O)c3c(C)noc3C)CC2)c(C)c1 | -0.319% (inactive) |
| C[C@@H]1CN([C@H](C)CO)C(=O)Cc2cc(NC(=O)Nc3cccc4ccccc34)ccc2O[C@H]1CN(C)C(=O)Nc1ccc2c(c1)OCO2 | -0.447% (inactive) |
| O=C(NCC1CCCO1)/C(=C/c1ccc(Cl)cc1)NC(=O)c1ccccc1 (stereo not drawn) | -0.33% (inactive) |
| C[C@@H]1CCCCO[C@@H](CN(C)C(=O)CCCN(C)C)[C@@H](C)CN([C@H](C)CO)C(=O)c2cc(NC(=O)CCCN(C)C)ccc2O1 | -0.145% (inactive) |
| Cc1ccc(S(=O)(=O)NC2CCCCCC2)cc1 | 43% (active) |
| Cc1cc(C(=O)Nc2ccc3c(c2)C(=O)N(C)[C@H]2CC[C@H](CC(=O)NCC(F)(F)F)O[C@@H]2CO3)no1 | -0.217% (inactive) |
| C[C@@H]1CN([C@H](C)CO)C(=O)Cc2cc(NC(=O)NC3CCCCC3)ccc2O[C@H]1CN(C)S(C)(=O)=O | -0.091% (inactive) and -0.115% (inactive) |
| COc1ccc(C(=O)OCc2cc(=O)n3ccsc3n2)cc1F | 44% (active) |
| COc1cc(C)ccc1OCC(=O)OCC(=O)c1ccc[nH]1 | 43.3% (active) |
| O=C(CSc1nnc2ccccn12)c1ccccc1 | -0.056% (inactive) |
| C/C=C/c1cnc2c(c1)C(=O)N([C@@H](C)CO)C[C@@H](C)[C@@H](CN(C)S(=O)(=O)c1ccccc1F)O2 | 0.721% (inactive) |
| Cc1cc([N+](=O)[O-])nn1CC(=O)Nc1ccc(Cc2ccncc2)cc1 | 43.3% (active) |
| N#CCC(=O)NC1CCC(CC2CCC(NC(=O)CC#N)CC2)CC1 (stereo not drawn) | -0.185% (inactive) |
| C[C@@H]1CN([C@@H](C)CO)C(=O)CCCn2cc(nn2)CO[C@@H]1CN(C)S(=O)(=O)c1ccccc1C#N | -0.156% (inactive) |
| CC(=O)N1[C@@H](CO)[C@@H](c2ccc(C3=CCCC3)cc2)C12CN(C(=O)C1CC1)C2 | -0.078% (inactive) |
| CC(=O)Nc1ccccc1-c1cn(CC(=O)N2CCOCC2)nn1 | -0.164% (inactive) |
| O=C(Cc1cccs1)N/N=C/c1ccc(OCc2ccccc2)cc1 | 0.285% (inactive) |
| CN1CCN(/N=C/c2ccc(-c3ccc([N+](=O)[O-])cc3)o2)CC1 | 42.9% (active) |
| CNC[C@@H]1Oc2ccc(NC(=O)C3CCCCC3)cc2CC(=O)N([C@@H](C)CO)C[C@H]1C | 0.125% (inactive) |
| Clc1ccc(-c2cccc3nccn23)cc1 | 0.174% (inactive) |
